Only some compounds are listed: those with a hit (about 18% of all), similar ones and a draw of the others.
HepG2 viability: counter-screen for TGF-b inhibitors: cytotoxicity in HepG2 cells. HepG2 CAGA-GFP viability, ATP luminescence, 18 h. actives 0.76% (n = 410,000). Potency, µM (doses to about 46.1 µM), for the others: at the highest dose activity change, negative = cytotoxicity, usual class: cytotoxic; further: potency means the concentration at half of the fitted maximal effect
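HepG2 CAGA-GFP cells (1000/well, DMEM with 1% FBS) received compound, then TGF-beta at 500 pg/mL final, and were incubated 18 hours at 37 degrees C. Viability was read by CellTiter-Glo luminescence. Media-only wells were set as complete cell-killing and DMSO as no toxicity.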
TDP1 inh: blocks human tyrosyl-DNA phosphodiesterase 1 | Q9NUW8 | recombinant TDP1, AlphaScreen DNA substrate cleavage | Potency, µM (series often up to 130 µM), without a hit: at the highest dose activity change, negative = inhibition, actives largely listed as inhibitors | actives 0.28% (n = 350,000) | AID 485290; further: potency means the concentration at half of the fitted maximal effect; on the % scale 0 is the no-effect control and ±100 the full control effect; nearly all actives have a fitted effect of over 40% in size
Target sequence (Q9NUW8 whole entry, looked up): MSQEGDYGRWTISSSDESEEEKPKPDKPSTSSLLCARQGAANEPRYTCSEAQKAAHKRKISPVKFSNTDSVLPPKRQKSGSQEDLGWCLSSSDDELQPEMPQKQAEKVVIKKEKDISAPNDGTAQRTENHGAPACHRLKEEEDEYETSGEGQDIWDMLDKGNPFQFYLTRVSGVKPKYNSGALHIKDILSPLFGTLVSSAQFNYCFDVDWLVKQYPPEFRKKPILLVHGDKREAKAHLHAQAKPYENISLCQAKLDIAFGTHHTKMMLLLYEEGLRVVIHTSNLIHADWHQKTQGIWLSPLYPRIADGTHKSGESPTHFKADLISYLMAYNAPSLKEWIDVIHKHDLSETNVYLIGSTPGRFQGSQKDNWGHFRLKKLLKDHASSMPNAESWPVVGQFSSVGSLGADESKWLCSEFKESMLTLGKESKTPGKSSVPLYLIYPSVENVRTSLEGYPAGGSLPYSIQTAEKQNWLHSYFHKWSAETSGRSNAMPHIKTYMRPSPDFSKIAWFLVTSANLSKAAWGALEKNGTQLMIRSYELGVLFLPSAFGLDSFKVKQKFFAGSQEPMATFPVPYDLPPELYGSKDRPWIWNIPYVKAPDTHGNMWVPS
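E. coli-derived human Tdp1, 1 nM final. Cpd preinc 15 min RT; substrate 15 nM final, 5 min RT; AS bead mix 10 ug/ml final, 10 min RT. Signal loss = tyrosine-FITC cleavage. No-enzyme wells = max signal.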
DT40 TDP1 CPT: growth inhibition of DT40 Tdp1-/-;hTDP1 cells with camptothecin (screen for TDP1 inhibitors). chicken DT40 Tdp1-/-;hTDP1 cells + 20 nM CPT, ATP luminescence, 48 h. Potency, µM (highest dose often 46.2 µM), for inactives: at the highest dose activity change, negative = growth inhibition, actives largely listed as inhibitors. actives 12% (n = 420,000); further: potency means the concentration at half of the fitted maximal effect; on the % scale 0 is the no-effect control and ±100 the full control effect; nearly all actives have a fitted effect of over 55% in size
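Chicken DT40 Tdp1-/- cells complemented with human TDP1, 400 cells/well, exposed to compounds plus 20 nM camptothecin for at least 48 h at 37 C; viability read as ATP content by CellTiter-Glo luminescence.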
TDP1 cell noCPT: qHTS for Inhibitors of human tyrosyl-DNA phosphodiesterase 1 (TDP1): qHTS in cells in absence of CPT. actives 15% (n = 420,000). Potency, µM (series often up to 46.2 µM), without a hit: top-dose activity change, negative = growth inhibition, usual class: inhibitors. AID 686978, 2013. DT40 Tdp1-/- hTDP1 cells, no CPT, ATP luminescence, 48 h; further: potency means the concentration at half of the fitted maximal effect; on the % scale 0 is the no-effect control and ±100 the full control effect; nearly all actives have a fitted effect of over 55% in size
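Growth kinetics read by CellTiter-Glo luminescence after ≥48 hr at 37 °C. Cells: DT40 Tdp1-/- stably carrying human TDP1, 400 per well, compound exposure in the absence of CPT (DMSO vehicle).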
TGFb SMAD3 inh: blocks TGF-b signaling | HepG2 CAGA-GFP TGF-b/SMAD3 reporter, GFP fluorescence, 18 h; TGF-beta stimulated, 500 pg/mL final | Potency, µM (doses to about 46.1 µM), without a hit: at the top dose activity, negative = inhibition, actives largely listed as inhibitors | actives 1.2% (n = 410,000) | AID 588855; further: potency means the concentration at half of the fitted maximal effect; on the % scale 0 is the no-effect control and ±100 the full control effect; nearly all actives have a fitted effect of over 65% in size
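Smad-responsive CAGA-GFP expression was quantified in HEPG2 cells exposed to compounds and 500 pg/mL final TGF-beta for 18 h at 37 degrees C; unstimulated wells defined full inhibition.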
IL-1B inflam inh: blocks inflammasome-driven IL-1 beta release; THP-1 LPS/ATP IL-1B secretion, AlphaLISA, 16 h; active compounds read low; activity change, % at 57.5 µM; actives 4.7% (n = 360,000); AID 743279; in the data active means activity change below about -50%; inconclusive means mostly about -30% to -49%; further: on the % scale 0 is the no-effect control and ±100 the full control effect
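THP-1 cells pretreated 1 hr with compounds (up to 57.5 uM final), then stimulated with LPS (250 ng/mL final) plus ATP (1.25 mM final); secreted IL-1B measured by AlphaLISA after 16 hr, decreased signal indicating inhibition.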
An asterisk follows results filed as active; u = inconclusive; x = no result shown; [ ] = another dose, or the depositor's remark. Unless noted, the call rests on the fitted dose curve; in most records, active means well fitted curve in the direction sought with a large enough effect; inconclusive means small, poorly fitted or top-dose-only effect, or another doubt; inactive means no such curve, though single readings can be large; an effect the other way counts as inactive or inconclusive.

SMILES	HepG2 viability	TDP1 inh	DT40 TDP1 CPT	TDP1 cell noCPT	TGFb SMAD3 inh	IL-1B inflam inh
O=C(c1ccccc1Oc1ccccc1)N1CCN(c2ccccc2F)CC1	-4%	-4%	18µM*	16µM*	7%	-12
S=C(NCCC(c1ccccc1)c1ccccc1)Nc1ccc(Cl)cc1	-50%	6%	u	u	20µM*	-92*
CCOc1ccc(C2NC(=O)NC(C)=C2C(=O)OCc2ccccc2)cc1 (stereo not given)	-3%	x	-29%	u	17%	u
CCn1c(C)cc(/C=C2/NC(=O)N(c3ccccc3)C2=O)c1C	-17%	-1%	u	u	-8%	-10
Cn1cccc1/C=C1\CCC/C(=C\c2cccn2C)C1=O	-41%	12%	u	29µM*	127%	u
CC(C)=CC(=O)OCc1cc([N+](=O)[O-])cc2c1OCOC2	1%	0%	-1%	-12%	12%	-53*
N=C1c2ccccc2CN1c1ccc(N2CCOCC2)c(S(=O)(=O)Nc2ccc(Cl)cc2)c1	x	3%	x	x	x	x
O=C(Nc1nnc(-c2ccc(Cl)cc2)o1)c1nc2ccccc2s1	-11%	11%	u	21µM*	-3%	21
COc1cc(OC)c(NC(=O)CCn2cnc3onc(-c4ccc(F)cc4)c3c2=O)cc1Cl	0%	-1%	12µM*	2.1µM*	12%	x
CCCN1Cc2cccc(C(=O)Nc3ccc(CN4CCCC4)cc3)c2C1=O	-4%	-3%	-3%	23µM*	-3%	-56*
Cc1cc(C)n2nc(CNS(=O)(=O)c3ccc(F)c(C)c3)nc2n1	-9%	x	-2%	5%	-13%	-3
COc1ccc(NC(=O)c2cc3nc(-c4ccc(C)c(C)c4)cc(C(F)(F)F)n3n2)cc1	0%	-2%	-21%	u	-8%	x
CCOC(=O)c1sc(-c2ccccc2)cc1NC(=O)Nc1ccc([N+](=O)[O-])cc1	-4%	6%	u	21µM*	-2%	15
Nc1ccc(N)c([N+](=O)[O-])c1	x	19%	u	u	x	x
CNC(=O)Cn1nc(-c2ccc(C)cc2)c2ccccc2c1=O	1%	x	u	15µM*	-7%	24
CCOc1ccc(/C=N/Nc2nc(C)cs2)c(O)c1	-39%	x	10µM*	u	u	-10
COc1ccccc1/C=C/C(=O)OCC(=O)N1CCN(S(=O)(=O)c2ccc(C)cc2C)CC1	10%	5%	u	u	-6%	3
O=C(NCc1cccs1)c1ccc(Cn2c(SCc3cccc(F)c3)nc3cccnc32)cc1	-36%	5%	26µM*	18µM*	u	x
CCOc1cc(/C=N\Nc2ncc(F)c(N3CCOCC3)n2)ccc1Oc1nc(Cl)ncc1F	-9%	11%	5.2µM*	1.8µM*	3%	-83*
C=CC#CC[N+]1(CC#Cc2ccccc2)CCOCC1	-1%	5%	1%	-13%	-3%	-9
NC(=O)N/N=C1\c2ccccc2-c2c(C(N)=O)cccc21	-27%	x	-53%	-4%	0%	-1
O=C(Nc1ccccc1)c1cccc(N2C(=O)C3C4C=CC(C5CC45)C3C2=O)c1 (stereo not given)	-17%	2%	-1%	u	-10%	-55*
CC(=O)Oc1ccc(CCC(C)OC(C)=O)cc1 (stereo not given)	2%	1%	-16%	-16%	23%	7
O=C(Nc1cccc(Br)c1)N1CCC(CN2CCCCCC2)CC1	-17%	-5%	u	-26%	-3%	x

Screens (PubChem)
